Measured values taken from PubChem BioAssay AID624117 (National Center for Advancing Translational Sciences (NCATS), 2012).
Inconclusive results are not listed. Calls come from the whole dose curve; as a rule, active = well fitted curve in the direction sought with a large enough effect; inconclusive = small, poorly fitted or top-dose-only effect, or another doubt; inactive = no such curve, though single readings can be large or run the other way.

Test: qHTS Assay for Rab9 Promoter Activators: Hit Validation Using Renilla Luciferase Read-Out; note: % of control where 0% means no effect
Details: Huh7 NPC1 promoter Renilla luciferase reporter, 24 h; series mostly up to 76.9 µM; activation (negative = inhibition): at the top concentration
Method in brief: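 Hit validation in Huh7 NPC promoter-luciferase reporter line: compound treatment 24 h at 37 deg C, then luminescence measured after 10 min room-temperature incubation with […] reagent.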

Activation (negative = inhibition), inactive:
CCCCCCC(=O)Nc1ccc(C(=O)N/N=C/c2cccnc2)cc1 2.29%, CC1CC(C)CN(CC(=O)N2CCOCC2)C1 (stereo not drawn) -13.3%, O=C(NCCc1c[nH]c2ccccc12)C(=O)NCC(c1ccco1)N1CCN(c2ccccc2F)CC1 (stereo not drawn) -40.5%, COc1ccc([N+](=O)[O-])cc1COc1ccc2c(-c3ccccc3)cc(=O)oc2c1 3.67%, C=CCc1ccc(OCCOCCNCCOC)c(OC)c1 17.9%, CNC(=O)Cn1nc(C)c2ccccc2c1=O -4.32%, CN(C)C(=O)[C@H]1C[C@H]1[C@@H](O)[C@H](CO)NC(=O)[C@H](COCc1ccccc1)NC(=O)OC(C)(C)C -12%, CC1CN(C(=O)c2ccncc2)CC(C)O1 (stereo not drawn) 6.29%, COc1ccc(S(=O)(=O)NC(C(=O)NCCc2ccccn2)C(C)C)cc1 (stereo not drawn) -1.28%, COc1cccc(C(C(=O)NC2CCCC2)N(CCC(C)C)C(=O)CCC(=O)Nc2cc(C)on2)c1 (stereo not drawn) 14.4%, CCOC(=O)c1cc2sccc2n1CC(=O)N1CCCc2ccccc21 -5.06%, CCCc1cc(C(=O)Nc2ccccc2SC)no1 24.4%, COc1ccc(-c2csc(Nc3ncccn3)n2)cc1C -0.405%, O=C(CN1C(=O)COc2ccc(Cl)cc21)NCC1CCCO1 (stereo not drawn) 1.1%, CCN(Cc1nc2cc(Cl)ccc2c(=O)[nH]1)C(=O)C1CC(=O)N(c2cccc3ccccc23)C1 (stereo not drawn) 3.31%, CCC(=O)N1c2ccccc2NC2=C(C(=O)CCC2)C1c1ccc(N(C)C)cc1 (stereo not drawn) 4.45%, CC(C)CC(=O)N1CCN(c2ccc(NC(=O)c3ccco3)cc2)CC1 -4.48%, O=C(Nc1nc2ccc(F)cc2s1)c1ccc(N2CCCC2=O)cc1 2.48%, Cc1ccc(S(=O)(=O)N2CCN(c3cnn(C)c(=O)c3Cl)CC2)cc1 -10.5%, CCCCn1c(Nc2ccc(OC)cc2)nc2ccccc21 -1.27%, O=C(CCCn1c(=O)oc2ccccc21)N1CCN(c2ccccn2)CC1 -0.368%, O=C(CCN1C(=O)c2ccccc2C1=O)Nc1ccc(-c2nc3ccccc3s2)cc1 -11.4%, CC1CCc2sc(C(=O)NNC(=S)NC3CC3)cc2C1 (stereo not drawn) -43.9%, Fc1ccc(-c2nc3nc4ccccc4nc3n2Cc2ccco2)cc1 -83.1%, Cc1cc(C)cc(N(CC(=O)NC2CCCC2)C(=O)CNC(=O)c2ccco2)c1 13.6%, Cc1nc2sc(C(=O)OC(C)C)c(N)c2c(C)c1C -0.581%, Cc1[nH]n(-c2cccc3ccccc23)c(=O)c1/C=N/c1sc2c(c1C#N)CCC2 -2.16%, COc1ccccc1N(C(=O)c1snc(C(N)=O)c1N)C(C(=O)NC1CCCCC1)c1cccc(OC)c1OC (stereo not drawn) -0.496%, COc1ccc(NC(=O)CSc2ccc([N+](=O)[O-])cc2)cc1S(=O)(=O)N1CCOCC1 11.6%, Cc1cccc(NC(=O)CSc2nc3ccccc3o2)c1 -11.1%, COc1ccc(-n2cc(-c3ccc(Cl)cc3)[nH]c2=S)cc1 -11.6%, COc1cccc(NC(=O)CN2C(=O)CSc3ccc(S(=O)(=O)N4CCC(C)CC4)cc32)c1 -28.4%, COCCSc1ncnc2c1oc1nc3c(cc12)COC(C)(C)C3 -6.48%, Cc1ccc(NC(=O)NC(=O)c2ccccc2)cc1F -13.6%, COc1cccc(C2Nc3ccccc3NC3=C2C(=O)CC(C)(C)C3)c1 (stereo not drawn) -1.62%, CC1CCCN(S(=O)(=O)c2ccc(C(=O)Nc3nnc(-c4ccncc4)o3)cc2)C1 (stereo not drawn) -97.9%, CC(C)(C)NC(=S)NNC(=O)c1ccc2ncccc2c1 -57.9%, Cc1c(C(O)CN2CCN(Cc3ccc4c(c3)OCO4)CC2)c2ccccc2n1C (stereo not drawn) 11.6%
